# Measured values from the supplement of paper PMC10849652.
# Of roughly 7,900 targets only a part is listed; those with a hit were picked by preference. About 0.6% of all pairs of compound and target were hits. Values without a mark were called inactive.
# Legend:
# Experiment in all cases: log2 fold change, soluble protein after heating vs DMSO (PISA); higher = thermal stabilisation; K562 cells, 10 uM, 30 min; active = over 0.2 and 3.5 SD of the protein, either way, in both replicates (recomputed)
# IRAK-1-4 Inhibitor I = compound: C1COCCN1CCN2C3=CC=CC=C3N=C2NC(=O)C4=CC(=CC=C4)[N+](=O)[O-] [IRAK-1-4 Inhibitor I]
# In short: (§1)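 For each measurement, 10 μM compound was applied for 30 min to K562 cells at 2×10^6 cells/mL. Aliquots were heated for 3 min across 48°C-58°C, pooled, and extracted in PBS with 0.5% NP-40 at 4°C; the supernatant after 21,000xg for 90 min was soluble protein. This was quantified by TMTpro 16plex LC-MS/MS with channel sums equalised, and thermal stability was reported relative to control samples from duplicates, on a log2 fold-change scale.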
# ibrutinib = compound: C=CC(=O)N1CCC[C@@H](n2nc(-c3ccc(Oc4ccccc4)cc3)c3c(N)ncnc32)C1 [ibrutinib]
# In short: as §1
# [1] = compound: CC(=O)c1cnc2ccc(-c3cc(Cl)c(O)c(Cl)c3)nc2c1N[C@H]1CC[C@H](CN(C)C)CC1
# In short: as §1
# ralimetinib = compound: CC(C)(C)Cn1c(N)nc2ccc(-c3[nH]c(C(C)(C)C)nc3-c3ccc(F)cc3)nc21 [ralimetinib]
# In short: as §1
# [2] = compound: CC(C)(O)CC(=O)NCCn1ccc2ncnc(Nc3ccc(Oc4cccc(C(F)(F)F)c4)c(Cl)c3)c21
# In short: as §1
# [3] = compound: CC(C)C1=C2N=C(C=C(N2N=C1)NCC3=CC=CC=C3)NCCCCCCN
# In short: as §1
# [4] = compound: CC(C)C[C@@H](C=O)NC(=O)[C@H](CC(C)C)NC(=O)[C@H](CC(C)C)NC(=O)OCc1ccccc1
# In short: as §1
# pinometostat = compound: CC(C)N(C[C@H]1O[C@@H](n2cnc3c(N)ncnc32)[C@H](O)[C@@H]1O)[C@H]1C[C@@H](CCc2nc3cc(C(C)(C)C)ccc3[nH]2)C1 [pinometostat]
# In short: as §1
# [5] = compound: CC1=C(C(CC(=O)N1)C2=CC=C(C=C2)C(F)(F)F)C(=O)NC3=C(C=C4C(=C3)C=NN4)F
# In short: as §1
# [6] = compound: CC1=C(C=C(C=C1)NC(=O)C2=CC(=CC=C2)C(C)(C)C#N)NC3=CC4=C(C=C3)N=CN(C4=O)C
# In short: as §1
# [7] = compound: CC1=C(C=C(C=C1)NC(=O)C2=CC(=CC=C2)N(C)C)NC(=O)C3=CC=C(C=C3)O
# In short: as §1
# [8] = compound: CC1=CC=C(C=C1)SC2=C3C=C(SC3=CN=C2)C(=O)N
# In short: as §1
# [9] = compound: CC1=NC(=CC=C1)C2=C(N=C(N2)C(C)(C)C)C3=CC4=NC=CN=C4C=C3
# In short: as §1
# Nexturastat A = compound: CCCCN(Cc1ccc(C(=O)NO)cc1)C(=O)Nc1ccccc1 [Nexturastat A]
# In short: as §1
# vemurafenib = compound: CCCS(=O)(=O)Nc1ccc(F)c(C(=O)c2c[nH]c3ncc(-c4ccc(Cl)cc4)cc23)c1F [vemurafenib]
# In short: as §1
# [10] = compound: CCCS(=O)(=O)Nc1ccc(F)c(C(=O)c2c[nH]c3ncc(Cl)cc23)c1F
# In short: as §1
# [11] = compound: CCCc1cc(C)[nH]c(=O)c1CNC(=O)c1cc(-c2ccnc(N3CCN(C)CC3)c2)cc2c1cnn2C(C)C
# In short: as §1
# givinostat = compound: CCN(CC)Cc1ccc2cc(COC(=O)Nc3ccc(C(=O)NO)cc3)ccc2c1 [givinostat]
# In short: as §1
# barasertib = compound: CCN(CCCOc1ccc2c(Nc3cc(CC(=O)Nc4cccc(F)c4)[nH]n3)ncnc2c1)CCOP(=O)(O)O [barasertib]
# In short: as §1
# [12] = compound: CC1=C(C2=C(C=C1)C(=O)C3=CC=CC=C3N2CCCN)C
# In short: as §1
# UniProt Q9NWX5, sequence (Q9NWX5 whole entry, looked up): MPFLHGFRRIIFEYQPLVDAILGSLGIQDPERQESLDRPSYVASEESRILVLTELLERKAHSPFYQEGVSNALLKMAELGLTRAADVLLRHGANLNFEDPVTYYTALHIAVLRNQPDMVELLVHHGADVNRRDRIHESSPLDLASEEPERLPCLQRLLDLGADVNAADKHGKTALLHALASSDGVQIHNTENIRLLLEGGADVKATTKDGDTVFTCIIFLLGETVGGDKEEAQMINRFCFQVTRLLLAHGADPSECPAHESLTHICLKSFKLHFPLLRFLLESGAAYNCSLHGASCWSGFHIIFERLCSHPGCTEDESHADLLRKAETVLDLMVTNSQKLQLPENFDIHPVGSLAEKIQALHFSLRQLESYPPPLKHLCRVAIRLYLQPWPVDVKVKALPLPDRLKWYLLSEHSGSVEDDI
# UniProt Q01484, sequence (Q01484 whole entry, looked up): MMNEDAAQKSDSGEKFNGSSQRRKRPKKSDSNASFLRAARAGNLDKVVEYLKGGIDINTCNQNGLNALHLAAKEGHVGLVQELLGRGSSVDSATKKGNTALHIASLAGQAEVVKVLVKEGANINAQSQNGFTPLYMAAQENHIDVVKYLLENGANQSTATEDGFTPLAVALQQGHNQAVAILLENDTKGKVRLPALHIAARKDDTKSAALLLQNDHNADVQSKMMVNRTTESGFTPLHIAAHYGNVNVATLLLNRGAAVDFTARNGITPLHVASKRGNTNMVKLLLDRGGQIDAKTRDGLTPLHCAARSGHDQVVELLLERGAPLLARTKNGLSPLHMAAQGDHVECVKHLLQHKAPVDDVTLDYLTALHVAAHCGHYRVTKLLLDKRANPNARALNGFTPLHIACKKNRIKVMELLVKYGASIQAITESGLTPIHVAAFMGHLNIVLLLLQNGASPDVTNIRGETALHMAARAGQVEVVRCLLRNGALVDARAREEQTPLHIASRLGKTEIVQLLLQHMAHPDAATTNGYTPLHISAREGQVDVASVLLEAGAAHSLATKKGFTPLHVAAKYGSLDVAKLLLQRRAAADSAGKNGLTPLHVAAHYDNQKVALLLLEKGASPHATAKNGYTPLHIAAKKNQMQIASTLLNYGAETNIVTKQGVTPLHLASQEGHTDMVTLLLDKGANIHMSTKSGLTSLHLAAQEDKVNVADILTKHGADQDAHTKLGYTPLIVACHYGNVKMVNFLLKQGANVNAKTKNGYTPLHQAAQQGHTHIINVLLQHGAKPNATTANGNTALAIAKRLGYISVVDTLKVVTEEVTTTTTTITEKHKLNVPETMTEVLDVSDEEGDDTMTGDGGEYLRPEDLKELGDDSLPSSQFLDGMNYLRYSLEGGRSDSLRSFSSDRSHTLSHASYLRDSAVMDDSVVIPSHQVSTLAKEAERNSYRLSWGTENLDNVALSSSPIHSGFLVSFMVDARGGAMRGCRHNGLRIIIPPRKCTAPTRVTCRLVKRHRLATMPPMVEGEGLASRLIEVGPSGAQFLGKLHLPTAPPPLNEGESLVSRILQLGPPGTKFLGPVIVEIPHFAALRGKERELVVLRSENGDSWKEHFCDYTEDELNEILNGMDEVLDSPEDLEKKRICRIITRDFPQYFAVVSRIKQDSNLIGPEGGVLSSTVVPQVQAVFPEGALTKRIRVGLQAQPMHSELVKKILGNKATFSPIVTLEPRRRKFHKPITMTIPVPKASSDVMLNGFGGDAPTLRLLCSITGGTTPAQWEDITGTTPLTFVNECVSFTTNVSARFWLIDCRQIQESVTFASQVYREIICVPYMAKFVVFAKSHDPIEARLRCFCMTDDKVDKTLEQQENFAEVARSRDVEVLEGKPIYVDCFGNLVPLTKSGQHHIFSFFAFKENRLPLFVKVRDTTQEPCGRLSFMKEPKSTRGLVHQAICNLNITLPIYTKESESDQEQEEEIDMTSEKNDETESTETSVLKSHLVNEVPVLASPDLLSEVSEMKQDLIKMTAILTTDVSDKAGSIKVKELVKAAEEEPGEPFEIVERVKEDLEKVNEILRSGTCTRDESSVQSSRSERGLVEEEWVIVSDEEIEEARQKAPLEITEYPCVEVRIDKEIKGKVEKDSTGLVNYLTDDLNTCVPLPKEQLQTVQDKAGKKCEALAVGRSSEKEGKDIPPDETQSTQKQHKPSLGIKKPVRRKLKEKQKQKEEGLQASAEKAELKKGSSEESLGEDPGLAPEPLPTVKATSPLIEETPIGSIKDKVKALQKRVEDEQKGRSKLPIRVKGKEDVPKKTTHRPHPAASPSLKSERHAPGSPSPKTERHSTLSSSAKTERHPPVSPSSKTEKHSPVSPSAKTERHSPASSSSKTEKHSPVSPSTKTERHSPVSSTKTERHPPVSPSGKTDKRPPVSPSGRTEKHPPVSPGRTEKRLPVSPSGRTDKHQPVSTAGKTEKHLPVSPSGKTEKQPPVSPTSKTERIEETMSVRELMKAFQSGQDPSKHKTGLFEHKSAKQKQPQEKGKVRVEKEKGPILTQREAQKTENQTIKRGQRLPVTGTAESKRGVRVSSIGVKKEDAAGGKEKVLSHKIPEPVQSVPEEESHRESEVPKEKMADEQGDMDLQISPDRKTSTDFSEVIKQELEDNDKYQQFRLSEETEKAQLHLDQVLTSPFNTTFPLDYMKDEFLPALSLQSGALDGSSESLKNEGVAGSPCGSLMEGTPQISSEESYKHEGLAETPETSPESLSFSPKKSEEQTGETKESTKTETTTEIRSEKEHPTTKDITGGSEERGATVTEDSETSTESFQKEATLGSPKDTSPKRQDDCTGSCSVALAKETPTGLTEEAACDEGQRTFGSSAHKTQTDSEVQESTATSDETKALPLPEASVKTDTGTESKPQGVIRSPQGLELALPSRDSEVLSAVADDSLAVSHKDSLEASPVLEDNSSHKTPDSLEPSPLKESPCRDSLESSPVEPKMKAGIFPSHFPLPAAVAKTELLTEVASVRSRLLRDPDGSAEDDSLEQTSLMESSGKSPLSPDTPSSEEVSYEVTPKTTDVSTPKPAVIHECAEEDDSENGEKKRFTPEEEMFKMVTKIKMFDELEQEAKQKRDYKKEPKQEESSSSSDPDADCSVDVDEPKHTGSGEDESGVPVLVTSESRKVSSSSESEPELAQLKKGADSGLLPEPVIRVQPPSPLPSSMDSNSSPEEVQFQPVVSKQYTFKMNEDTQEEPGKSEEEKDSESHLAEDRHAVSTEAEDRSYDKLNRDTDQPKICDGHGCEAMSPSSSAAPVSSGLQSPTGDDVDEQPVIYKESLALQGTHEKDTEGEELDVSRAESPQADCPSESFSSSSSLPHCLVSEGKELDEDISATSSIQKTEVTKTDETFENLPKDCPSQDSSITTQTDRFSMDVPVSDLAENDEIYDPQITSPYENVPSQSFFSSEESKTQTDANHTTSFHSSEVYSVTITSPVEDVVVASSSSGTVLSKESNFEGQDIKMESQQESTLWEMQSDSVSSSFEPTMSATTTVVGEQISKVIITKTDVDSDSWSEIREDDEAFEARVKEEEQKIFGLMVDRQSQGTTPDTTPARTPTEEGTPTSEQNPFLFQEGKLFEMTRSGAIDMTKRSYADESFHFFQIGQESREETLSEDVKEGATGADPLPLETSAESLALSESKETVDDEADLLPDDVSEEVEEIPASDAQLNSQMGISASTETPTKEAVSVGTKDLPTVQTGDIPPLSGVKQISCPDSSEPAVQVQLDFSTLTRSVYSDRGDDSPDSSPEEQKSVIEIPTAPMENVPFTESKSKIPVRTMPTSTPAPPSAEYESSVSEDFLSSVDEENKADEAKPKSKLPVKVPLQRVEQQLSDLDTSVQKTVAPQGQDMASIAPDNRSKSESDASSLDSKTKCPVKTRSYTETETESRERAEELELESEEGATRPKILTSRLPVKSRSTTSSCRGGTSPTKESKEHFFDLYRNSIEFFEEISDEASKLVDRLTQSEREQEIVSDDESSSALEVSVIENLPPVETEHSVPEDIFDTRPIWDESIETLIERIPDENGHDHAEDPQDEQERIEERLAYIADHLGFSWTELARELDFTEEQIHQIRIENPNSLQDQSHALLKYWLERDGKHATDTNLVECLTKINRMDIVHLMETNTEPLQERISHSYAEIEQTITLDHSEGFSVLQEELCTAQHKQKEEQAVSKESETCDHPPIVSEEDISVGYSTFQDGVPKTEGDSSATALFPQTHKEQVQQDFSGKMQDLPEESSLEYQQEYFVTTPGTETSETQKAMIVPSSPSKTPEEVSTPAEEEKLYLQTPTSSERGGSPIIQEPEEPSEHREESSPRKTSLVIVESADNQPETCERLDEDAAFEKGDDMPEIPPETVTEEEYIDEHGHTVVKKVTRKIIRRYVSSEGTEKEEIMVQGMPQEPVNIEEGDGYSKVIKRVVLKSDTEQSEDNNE
# UniProt Q9NXW9, sequence (Q9NXW9 whole entry, looked up): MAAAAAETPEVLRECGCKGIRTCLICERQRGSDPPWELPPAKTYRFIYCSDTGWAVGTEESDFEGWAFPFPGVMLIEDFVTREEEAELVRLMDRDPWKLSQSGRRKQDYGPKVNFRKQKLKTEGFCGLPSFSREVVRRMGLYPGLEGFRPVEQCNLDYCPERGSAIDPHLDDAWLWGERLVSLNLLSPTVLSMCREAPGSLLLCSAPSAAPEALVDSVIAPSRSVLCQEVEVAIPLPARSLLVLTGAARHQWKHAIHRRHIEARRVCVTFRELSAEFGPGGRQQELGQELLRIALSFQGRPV
# UniProt Q8NFV4, sequence (Q8NFV4 whole entry, looked up): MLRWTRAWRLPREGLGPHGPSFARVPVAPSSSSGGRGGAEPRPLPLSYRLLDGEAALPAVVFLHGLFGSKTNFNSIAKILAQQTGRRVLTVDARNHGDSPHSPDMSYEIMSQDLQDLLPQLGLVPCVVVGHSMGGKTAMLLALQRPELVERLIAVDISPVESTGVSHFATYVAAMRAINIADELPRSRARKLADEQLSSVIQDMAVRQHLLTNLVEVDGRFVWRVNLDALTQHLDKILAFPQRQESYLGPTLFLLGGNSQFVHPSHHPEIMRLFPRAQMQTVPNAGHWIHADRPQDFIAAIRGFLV
# UniProt P56385, sequence (P56385 whole entry, looked up): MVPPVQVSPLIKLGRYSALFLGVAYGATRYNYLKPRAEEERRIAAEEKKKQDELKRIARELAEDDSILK
Target,log2 fold change (IRAK-1-4 Inhibitor I),log2 fold change (ibrutinib),log2 fold change [1],log2 fold change (ralimetinib),log2 fold change [2],log2 fold change [3],log2 fold change [4],log2 fold change (pinometostat),log2 fold change [5],log2 fold change [6],log2 fold change [7],log2 fold change [8],log2 fold change [9],log2 fold change (Nexturastat A),log2 fold change (vemurafenib),log2 fold change [10],log2 fold change [11],log2 fold change (givinostat),log2 fold change (barasertib),log2 fold change [12]
BAD (UniProt Q92934),0.057,0.024,-0.061,-0.054,0.077,-0.04,-0.041,0.012,0.065,-0.198,0.007,-0.021,-0.051,-0.324 (active),-0.076,-0.037,0.05,-0.133,-0.003,
ATP5ME (UniProt P56385),-0.003,-0.002,-0.019,-0.04,-0.044,0.031,0.011,-0.036,0.011,0.036,-0.037,0.031,0.011,-0.035,-0.003,-0.041,-0.041,0.027,0.007,0.039
ALKBH4 (UniProt Q9NXW9),0.009,-0.126,-0.07,0.017,-0.12,-0.086,-0.033,-0.065,,0.071,-0.008,-0.015,0.019,-0.125,-0.048,0.032,-0.015,-0.05,-0.016,-0.11
ALG14 (UniProt Q96F25),0.007,0.104,-0.157,-0.12,-0.115,-0.098,0.093,0.038,0.002,,-0.13,0.045,0.068,-0.479,-0.053,0.052,-0.131,0.03,0.03,0.195
ABCA3 (UniProt Q99758),-0.012,-0.051,-0.005,-0.096,-0.096,-0.007,-0.017,0.203,,-0.029,0.011,-0.008,-0.035,-0.142,-0.161,-0.112,,0.059,0.196,0.054
APOH (UniProt P02749),0.13,0.155,0.211,-0.131,,-0.067,0.119,-0.117,0.419,-0.346,0.265,0.055,0.192,,0.225,-0.063,-0.611,0.046,-0.203,-0.126
APH1A (UniProt Q96BI3),0.021,0.036,-0.076,,,-0.047,,-0.056,0.028,-0.136,,0.091,0.042,,0.237,0.121,-0.085,0.021,0.002,-0.03
ANK2 (UniProt Q01484),-0.069,-0.024,-0.058,-0.029,,-0.178,0.08,0.062,0.071,-0.11,-0.031,0.019,0.026,,-0.026,0.012,0.053,-0.047,0.031,0.423 (active)
ASB6 (UniProt Q9NWX5),0.106,-0.108,0.039,0.343,-0.274,-0.055,0.069,-0.031,0.059,-0.085,-0.033,0.117,-0.175,0.125,-0.144,0.108,-0.039,0.108,0.031,
BRD8 isoform 2 (UniProt Q9H0E9),0.028,0,0.036,-0.103,0.021,-0.003,0.093,0.01,,-0.013,-0.333,-0.044,-0.023,-0.023,0.183,0.06,,-0.126,-0.039,-0.071
AUH (UniProt Q13825),-0.237,0.031,0.036,-0.003,,0.084,0.026,0.28,,,-0.007,-0.107,0.082,,0.091,0.008,-0.185,0.279,0.096,0.032
ACP1 (UniProt P24666),-0.027,-0.073,-0.083,,-0.238,-0.071,,0.107,-0.055,0.007,,0.01,-0.123,0.001,0.071,-0.047,0.039,0.076,0.12,-0.087
ABITRAM (UniProt Q9NX38),0.041,0.005,-0.073,-0.088,-0.008,,0.016,-0.025,0.049,0.011,-0.036,0.062,0.027,-0.114,0,0.095,-0.252,,0.03,0.001
ADAM15 (UniProt Q13444),-0.026,0.045,-0.199,0.024,0.008,0.14,0.053,0.046,0.027,-0.045,0.056,0,-0.14,-0.016,-0.022,0.007,,0.308,-0.043,0.033
AGAP3 isoform 4 (UniProt Q96P47),-0.024,-0.018,-0.223,0.25,0.009,-0.182,-0.044,0.245,-0.107,0.037,0.071,-0.039,-0.081,0.252,,-0.022,0.089,0.113,0.199,-0.043
ABHD11 (UniProt Q8NFV4),-0.031,0.031,-0.007,-0.123,-0.006,-0.043,0.068,-0.027,-0.016,,-0.065,-0.004,0.003,-0.028,0.139,-0.011,0.023,0.02,0.057,0.026
ACAD9 (UniProt Q9H845),0.01,0.005,-0.041,-0.034,0.007,0.002,-0.036,-0.028,-0.012,-0.022,0.007,0.007,-0.001,-0.061,0.053,-0.019,-0.009,-0.012,-0.011,0.028
